# Laboratory results: the supplement of paper PMC9446081
# ± gives the standard deviation of the averaged measurements.
# Legend:
# Experiment in all cases: relative enzymatic activity vs untreated control (fraction); higher = less inhibition
# Settings in all cases: 100 µM; incubation time: 2 h at 37 C
# DNA gyrase = system: DNA gyrase
# Experimental: (§1)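 In vitro enzymatic inhibition assays (ProFoldin kits) for 12 purified essential E. coli enzymes or complexes, each treated with 218 active antibacterial compounds at 100 µM for 2 h at 37°C. Read-outs were fluorescence or absorbance (phosphate detection, dye binding), converted to activity via standard curves and expressed relative to untreated DMSO controls.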
# DNA helicase = DNA helicase (UniProt P0ACB1)
# Experimental: as §1
# DNA ligase = DNA ligase (UniProt B1XA82)
# Experimental: as §1
# DNA polymerase = DNA polymerase (UniProt P10443)
# Experimental: as §1
# DNA primase = DNA primase (UniProt P0ABS7)
# Experimental: as §1
# GlmU = GlmU (UniProt A7ZTU1)
# Experimental: as §1
# Guanlyate kinase = Guanlyate kinase (UniProt Q0TBG1)
# Experimental: as §1
# MurA = MurA (UniProt Q3YX52)
# Experimental: as §1
# MurD = target: T1, MurD (UniProt P14900)
# T1 sequence (whole entry): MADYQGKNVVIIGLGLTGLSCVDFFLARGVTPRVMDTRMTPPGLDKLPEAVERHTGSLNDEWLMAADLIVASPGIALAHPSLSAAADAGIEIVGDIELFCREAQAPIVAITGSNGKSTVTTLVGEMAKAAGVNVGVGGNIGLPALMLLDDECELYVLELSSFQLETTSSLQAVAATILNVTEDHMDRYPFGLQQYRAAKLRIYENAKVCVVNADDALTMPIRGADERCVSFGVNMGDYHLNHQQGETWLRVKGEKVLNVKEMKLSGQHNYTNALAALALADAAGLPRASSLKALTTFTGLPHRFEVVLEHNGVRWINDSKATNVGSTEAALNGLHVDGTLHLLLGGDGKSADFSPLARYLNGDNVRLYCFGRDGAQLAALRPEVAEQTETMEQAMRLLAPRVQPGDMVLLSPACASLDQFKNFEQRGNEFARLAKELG
# Experimental: as §1
# MurF = target: T2, MurF (UniProt P11880)
# T2 sequence (whole entry): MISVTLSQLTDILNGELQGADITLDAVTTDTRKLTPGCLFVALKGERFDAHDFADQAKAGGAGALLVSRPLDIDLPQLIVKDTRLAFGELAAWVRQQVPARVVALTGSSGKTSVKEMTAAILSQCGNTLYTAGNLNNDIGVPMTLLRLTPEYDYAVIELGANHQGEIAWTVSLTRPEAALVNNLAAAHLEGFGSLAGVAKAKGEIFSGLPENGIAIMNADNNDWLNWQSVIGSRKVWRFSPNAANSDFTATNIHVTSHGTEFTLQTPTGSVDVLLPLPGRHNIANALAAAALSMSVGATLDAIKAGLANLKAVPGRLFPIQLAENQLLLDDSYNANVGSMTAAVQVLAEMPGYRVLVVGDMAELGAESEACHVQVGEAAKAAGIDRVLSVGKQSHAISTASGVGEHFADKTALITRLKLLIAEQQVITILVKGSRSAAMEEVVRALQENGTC
# Experimental: as §1
# RNA polymerase = system: RNA polymerase
# Experimental: as §1
# Sequence of DNA helicase (P0ACB1 whole entry): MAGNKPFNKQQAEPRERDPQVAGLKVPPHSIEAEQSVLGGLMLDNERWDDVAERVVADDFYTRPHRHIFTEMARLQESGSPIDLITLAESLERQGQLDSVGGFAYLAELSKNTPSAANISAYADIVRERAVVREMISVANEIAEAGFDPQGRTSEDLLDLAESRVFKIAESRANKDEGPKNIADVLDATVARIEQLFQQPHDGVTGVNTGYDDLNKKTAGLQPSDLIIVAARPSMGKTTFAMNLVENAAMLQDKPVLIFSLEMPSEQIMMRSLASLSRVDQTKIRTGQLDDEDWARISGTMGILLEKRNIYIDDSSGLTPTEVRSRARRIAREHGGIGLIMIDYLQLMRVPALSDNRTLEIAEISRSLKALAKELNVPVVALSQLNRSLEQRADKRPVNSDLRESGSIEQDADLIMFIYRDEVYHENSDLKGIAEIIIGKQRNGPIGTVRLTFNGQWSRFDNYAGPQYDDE
# Sequence of DNA primase (P0ABS7 whole entry): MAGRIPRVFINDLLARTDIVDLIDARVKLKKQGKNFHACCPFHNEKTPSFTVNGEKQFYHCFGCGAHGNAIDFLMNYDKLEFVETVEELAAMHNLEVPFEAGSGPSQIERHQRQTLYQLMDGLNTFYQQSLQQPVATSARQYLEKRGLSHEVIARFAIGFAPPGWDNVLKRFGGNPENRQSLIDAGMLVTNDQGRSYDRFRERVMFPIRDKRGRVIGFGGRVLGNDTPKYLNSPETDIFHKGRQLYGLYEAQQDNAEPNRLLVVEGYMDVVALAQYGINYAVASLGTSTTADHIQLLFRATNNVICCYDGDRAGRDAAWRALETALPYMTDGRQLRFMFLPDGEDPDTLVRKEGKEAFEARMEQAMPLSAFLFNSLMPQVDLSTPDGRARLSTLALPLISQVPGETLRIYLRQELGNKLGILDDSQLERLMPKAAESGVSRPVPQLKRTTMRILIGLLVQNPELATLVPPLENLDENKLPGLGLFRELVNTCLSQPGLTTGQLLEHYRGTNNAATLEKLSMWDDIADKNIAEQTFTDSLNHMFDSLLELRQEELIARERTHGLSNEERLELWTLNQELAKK
# Sequence of MurA (Q3YX52 whole entry): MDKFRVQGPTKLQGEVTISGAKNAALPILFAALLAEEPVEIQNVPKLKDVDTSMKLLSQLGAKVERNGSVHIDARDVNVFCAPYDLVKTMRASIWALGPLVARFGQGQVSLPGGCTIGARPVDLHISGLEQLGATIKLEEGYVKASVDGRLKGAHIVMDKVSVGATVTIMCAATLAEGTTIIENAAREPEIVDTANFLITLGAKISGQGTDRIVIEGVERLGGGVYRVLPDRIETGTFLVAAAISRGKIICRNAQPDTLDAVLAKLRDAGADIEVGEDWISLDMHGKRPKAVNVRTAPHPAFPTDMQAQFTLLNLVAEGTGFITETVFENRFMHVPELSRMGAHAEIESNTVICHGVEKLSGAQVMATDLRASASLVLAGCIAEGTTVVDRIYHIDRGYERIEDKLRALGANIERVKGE
# Sequence of Guanlyate kinase (Q0TBG1 whole entry): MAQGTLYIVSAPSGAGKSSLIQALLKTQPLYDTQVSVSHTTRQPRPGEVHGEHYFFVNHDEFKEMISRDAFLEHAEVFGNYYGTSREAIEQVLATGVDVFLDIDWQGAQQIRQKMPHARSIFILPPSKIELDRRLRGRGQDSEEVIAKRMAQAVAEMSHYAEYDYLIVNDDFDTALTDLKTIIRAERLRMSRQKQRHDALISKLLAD
# Sequence of GlmU (A7ZTU1 whole entry, looked up): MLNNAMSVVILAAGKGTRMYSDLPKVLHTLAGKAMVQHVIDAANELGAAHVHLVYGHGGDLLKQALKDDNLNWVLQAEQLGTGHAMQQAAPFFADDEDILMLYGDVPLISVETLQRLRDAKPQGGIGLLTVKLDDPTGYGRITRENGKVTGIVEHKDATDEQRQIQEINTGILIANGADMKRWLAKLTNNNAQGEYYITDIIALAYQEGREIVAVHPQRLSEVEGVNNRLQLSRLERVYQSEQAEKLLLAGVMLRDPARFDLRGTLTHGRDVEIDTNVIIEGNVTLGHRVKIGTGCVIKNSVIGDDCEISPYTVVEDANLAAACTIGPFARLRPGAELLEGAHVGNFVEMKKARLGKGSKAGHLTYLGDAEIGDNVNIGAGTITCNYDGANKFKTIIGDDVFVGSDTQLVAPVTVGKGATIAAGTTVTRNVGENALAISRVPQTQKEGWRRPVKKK
# Sequence of DNA ligase (B1XA82 whole entry): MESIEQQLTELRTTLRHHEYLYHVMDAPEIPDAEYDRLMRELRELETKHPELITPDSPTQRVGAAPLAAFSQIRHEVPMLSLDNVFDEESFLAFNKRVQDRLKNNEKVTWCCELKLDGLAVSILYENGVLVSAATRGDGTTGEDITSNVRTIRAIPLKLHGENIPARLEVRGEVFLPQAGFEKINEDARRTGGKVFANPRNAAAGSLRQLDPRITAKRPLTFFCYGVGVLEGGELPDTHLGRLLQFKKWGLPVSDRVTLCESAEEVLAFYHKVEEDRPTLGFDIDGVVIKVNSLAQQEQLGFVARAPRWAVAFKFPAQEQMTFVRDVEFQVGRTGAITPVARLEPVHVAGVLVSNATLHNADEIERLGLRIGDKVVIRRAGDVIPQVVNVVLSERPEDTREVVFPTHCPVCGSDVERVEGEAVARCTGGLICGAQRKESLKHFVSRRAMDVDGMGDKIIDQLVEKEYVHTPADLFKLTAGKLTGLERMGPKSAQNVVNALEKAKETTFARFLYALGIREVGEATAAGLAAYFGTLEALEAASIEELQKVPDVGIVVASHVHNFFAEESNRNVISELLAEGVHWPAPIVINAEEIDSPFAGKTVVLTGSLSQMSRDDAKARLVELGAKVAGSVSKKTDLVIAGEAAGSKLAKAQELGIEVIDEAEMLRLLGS
# Sequence of DNA polymerase (P10443 whole entry): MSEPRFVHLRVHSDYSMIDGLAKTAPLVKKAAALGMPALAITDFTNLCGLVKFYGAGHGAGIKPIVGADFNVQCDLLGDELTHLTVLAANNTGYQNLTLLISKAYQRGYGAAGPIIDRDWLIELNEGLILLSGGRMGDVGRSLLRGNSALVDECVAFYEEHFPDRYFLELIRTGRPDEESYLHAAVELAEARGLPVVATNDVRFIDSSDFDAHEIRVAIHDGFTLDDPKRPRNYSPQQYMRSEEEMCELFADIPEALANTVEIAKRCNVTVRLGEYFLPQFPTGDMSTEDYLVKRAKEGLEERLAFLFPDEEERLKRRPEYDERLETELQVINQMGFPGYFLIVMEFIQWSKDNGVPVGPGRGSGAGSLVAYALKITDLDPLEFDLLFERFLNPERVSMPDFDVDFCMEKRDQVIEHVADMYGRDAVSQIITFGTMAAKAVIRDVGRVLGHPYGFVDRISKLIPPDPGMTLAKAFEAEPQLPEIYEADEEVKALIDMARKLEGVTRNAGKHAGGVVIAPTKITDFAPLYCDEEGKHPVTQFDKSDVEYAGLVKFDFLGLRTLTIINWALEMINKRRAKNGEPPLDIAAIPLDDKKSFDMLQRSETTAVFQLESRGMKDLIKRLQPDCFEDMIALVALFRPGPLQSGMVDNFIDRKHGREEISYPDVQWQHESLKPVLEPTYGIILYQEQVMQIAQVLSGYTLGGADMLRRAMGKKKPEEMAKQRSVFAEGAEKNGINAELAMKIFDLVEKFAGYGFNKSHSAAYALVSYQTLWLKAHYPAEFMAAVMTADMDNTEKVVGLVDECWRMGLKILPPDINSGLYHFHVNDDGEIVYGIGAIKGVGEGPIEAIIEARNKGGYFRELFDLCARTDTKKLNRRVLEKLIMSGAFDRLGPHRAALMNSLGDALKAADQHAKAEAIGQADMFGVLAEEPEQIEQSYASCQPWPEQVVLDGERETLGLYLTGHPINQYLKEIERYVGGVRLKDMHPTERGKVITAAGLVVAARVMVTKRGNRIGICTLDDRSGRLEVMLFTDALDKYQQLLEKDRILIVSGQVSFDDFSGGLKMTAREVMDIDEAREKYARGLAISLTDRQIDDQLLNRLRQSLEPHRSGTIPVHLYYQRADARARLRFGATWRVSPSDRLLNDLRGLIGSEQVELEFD
Compound,relative enzymatic activity (DNA gyrase),relative enzymatic activity (DNA helicase),relative enzymatic activity (DNA ligase),relative enzymatic activity (DNA polymerase),relative enzymatic activity (DNA primase),relative enzymatic activity (GlmU),relative enzymatic activity (Guanlyate kinase),relative enzymatic activity (MurA),relative enzymatic activity (MurD),relative enzymatic activity (MurF),relative enzymatic activity (RNA polymerase)
Nc1ncn(C2OC(CO)C(O)C2O)c(=O)n1 (configuration not stated),0.722 ± 0.32,0.653 ± 0.16,1.318 ± 0.003,1.27 ± 0.31,0.709 ± 0.21,1.14 ± 0.13,0.934 ± 0.14,0.786 ± 0.13,0.61 ± 0.4,0.987 ± 0.21,1.01 ± 0.18
CON=C(C(=O)NC1C(=O)N2C(C(=O)[O-])=C(COC(C)=O)CSC12)c1csc(N)n1.[Na+] (configuration not stated),0.696 ± 0.52,0.4103 ± 0.0017,0.569 ± 0.58,1.11 ± 0.28,0.68 ± 0.16,0.914 ± 0.13,1.04 ± 0.053,0.0697 ± 0.016,0.575 ± 0.37,0.939 ± 0.19,0.608 ± 0.48
CCC(C)CCCCC(=O)NC(CCN)C(=O)NC(C(=O)NC(CCN)C(=O)NC1CCNC(=O)C(C(C)O)NC(=O)C(CCN)NC(=O)C(CCN)NC(=O)C(CC(C)C)NC(=O)C(Cc2ccccc2)NC(=O)C(CCN)NC1=O)C(C)O.O=S(=O)(O)O (configuration not stated),1.09 ± 0.019,0.653 ± 0.23,0.982 ± 0.031,1.36 ± 0.48,0.688 ± 0.15,1.037 ± 0.0054,0.9729 ± 0.0096,0.649 ± 0.024,0.639 ± 0.43,0.894 ± 0.25,0.892 ± 0.046
NCc1ccccc1CC(=O)NC1C(=O)N2C(C(=O)O)=C(CSc3nnnn3CC(=O)O)CSC12 (configuration not stated),1.03 ± 0.026,0.487 ± 0.014,1.19 ± 0.037,1.38 ± 0.51,0.683 ± 0.18,1.05 ± 0.23,0.988 ± 0.13,0.08776 ± 0.00022,0.581 ± 0.39,0.979 ± 0.2,0.979 ± 0.23
CC[C@@H]1OC(=O)[C@H](C)[C@@H](O[C@H]2C[C@@](C)(OC)[C@@H](O)[C@H](C)O2)[C@H](C)[C@@H](O[C@@H]2O[C@H](C)C[C@H](N(C)C)[C@H]2O)[C@](C)(O)C[C@@H](C)/C(=N\OCOCCOC)[C@H](C)[C@@H](O)[C@]1(C)O,0.682 ± 0.5,0.568 ± 0.081,0.8031 ± 0.0034,0.48 ± 0.67,0.8559 ± 0.0026,0.895 ± 0.076,0.922 ± 0.026,0.852 ± 0.19,0.583 ± 0.4,1.12 ± 0.015,0.884 ± 0.17
NC(=O)[C@@H]1CC[C@@H]2CN1C(=O)N2OS(=O)(=O)O,0.771 ± 0.26,0.552 ± 0.18,0.834 ± 0.21,0.501 ± 0.71,0.803 ± 0.037,0.998 ± 0.01,0.947 ± 0.072,0.699 ± 0.17,0.604 ± 0.42,0.976 ± 0.22,0.809 ± 0.13
CN[C@@H]1[C@H](O)[C@H](NC)[C@H]2O[C@@]3(O)C(=O)C[C@@H](C)O[C@H]3O[C@@H]2[C@H]1O,0.826 ± 0.36,0.508 ± 0.2,1.12 ± 0.086,1.09 ± 0.072,0.8044 ± 0.0019,1 ± 0.033,1.06 ± 0.05,0.601 ± 0.16,0.624 ± 0.44,1.16 ± 0.02,0.91 ± 0.14
CN1CCN(c2c(F)cc3c(=O)c(C(=O)O)cn4c3c2OCN4C)CC1,0.115 ± 0.16,0.53713 ± 0.00022,0.908 ± 0.041,1.17 ± 0.21,0.86 ± 0.01,0.97 ± 0.023,0.958 ± 0.14,0.585 ± 0.19,0.624 ± 0.43,1.17 ± 0.022,0.816 ± 0.086
CC[C@@H](C)CCCCC(=O)N[C@@H](CCN)C(=O)N[C@H](C(=O)N[C@@H](CCN)C(=O)N[C@H]1CCNC(=O)[C@H]([C@@H](C)O)NC(=O)[C@H](CCN)NC(=O)[C@H](CCN)NC(=O)[C@H](CC(C)C)NC(=O)[C@@H](Cc2ccccc2)NC(=O)[C@@H](CCN)NC1=O)[C@@H](C)O,1.66 ± 0.37,0.0939 ± 0.022,0.701 ± 0.47,0.34 ± 0.059,0.616 ± 0.13,1.11 ± 0.016,0.449 ± 0.055,0.646 ± 0.21,0.674 ± 0.44,0.991 ± 0.22,0.46 ± 0.03
CC[C@H]1OC(=O)[C@H](C)[C@@H](O[C@H]2C[C@@](C)(OC)[C@@H](O)[C@H](C)O2)[C@H](C)[C@@H](O[C@@H]2O[C@H](C)C[C@H](N(C)C)[C@H]2O)[C@](C)(O)C[C@@H](C)C(=O)[C@H](C)[C@@H](O)[C@]1(C)O,0.598 ± 0.22,0.608 ± 0.21,0.92 ± 0.048,0.503 ± 0.71,0.838 ± 0.027,0.9665 ± 0.0044,0.961 ± 0.098,0.848 ± 0.071,0.584 ± 0.39,0.939 ± 0.22,0.863 ± 0.024
Cc1cc(O)c(C(=O)NC(C(=O)NC2C(=O)N3C(C(=O)O)=C(CSc4nnnn4C)CSC23)c2ccc(O)cc2)cn1 (configuration not stated),0.926 ± 0.39,0.805 ± 0.39,1.22 ± 0.41,1.34 ± 0.42,0.891 ± 0.028,0.962 ± 0.018,0.925 ± 0.044,0.346 ± 0.0056,0.601 ± 0.41,0.945 ± 0.24,0.862 ± 0.071
N[C@@H]1CC[C@@H](c2ccc(Cl)c(Cl)c2)c2ccccc21,0.381 ± 0.18,0.0688 ± 0.0028,0.842 ± 0.083,0.507 ± 0.72,0.749 ± 0.027,0.646 ± 0.059,0.924 ± 0.13,0.622 ± 0.57,0.378 ± 0.23,1.02 ± 0.22,0.905 ± 0.019
